Screening data: PubChem BioAssay, National Center for Advancing Translational Sciences (NCATS)
Only some compounds are listed: those with a hit (about 4% of all), similar ones and a draw of the others.
TRHR agonist = agonists of human TRH receptor. P34981. TRHR cells, calcium flux fluo-8, FDSS agonist mode. activation, % at 2 µM. hit rate 0.18% among 360,000
Target sequence (P34981 whole entry, looked up): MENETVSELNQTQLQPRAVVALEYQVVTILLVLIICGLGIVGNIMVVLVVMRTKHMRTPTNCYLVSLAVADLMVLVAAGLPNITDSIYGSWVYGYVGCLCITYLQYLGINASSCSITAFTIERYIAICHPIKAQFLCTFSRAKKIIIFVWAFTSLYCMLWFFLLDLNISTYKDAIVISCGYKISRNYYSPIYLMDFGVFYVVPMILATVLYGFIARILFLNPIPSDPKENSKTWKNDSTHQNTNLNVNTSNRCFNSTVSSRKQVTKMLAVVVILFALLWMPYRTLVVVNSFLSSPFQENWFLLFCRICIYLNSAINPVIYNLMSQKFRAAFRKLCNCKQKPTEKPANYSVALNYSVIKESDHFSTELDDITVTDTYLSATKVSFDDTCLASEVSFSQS
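Steps: seed TRHR cells overnight; add fluo-8 no-wash Ca dye, RT 30 min–1.5 h; record 10 s baseline; pin-transfer compounds; monitor fluorescence 1 cycle/s for the agonist window. Calcium increases flag candidate agonists.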
D1 antagonist = antagonists of human D1 dopamine receptor; hit rate 3.2% among 360,000; AID 504652; HEK293 TREx D1 cells, calcium flux, dopamine EC80; active compounds read low; activity change, negative = inhibition, % at 10 µM; P21728; in the data active = activity change below about -30%
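Kinetic fluorescence of a calcium dye serves as the read-out. D1-expressing Hek293 Trex cells, induced overnight at 30 C, are exposed to compound for 180 s before an EC80 dopamine addition, then read 180 s further.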
Glioma ERSR ind = induces the endoplasmic reticulum stress response in human glioma cells; U87-MG GRP78 promoter luciferase reporter, 16 h; Potency, µM, actives largely listed as activators; hit rate 0.02% among 420,000; AID 602332; active = well fitted activation curve with a large enough effect; note: series mostly up to about 76 µM; nearly all actives have a fitted effect of over 35% in size
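ERSR induction read as luciferase luminescence (Bright-Glo, 10 min at room temperature) in stably transfected human U87-MG glioma cells exposed to compounds for 16 h, using GRP78 as sensor.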
D1 ag = agonists of human D1 dopamine receptor; hit rate 1% among 360,000; activation, % at 2 µM; HEK293 T-REx D1 cells, calcium flux, agonist mode
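Inducible HEK293 T-REx D1 cells, force-coupled to calcium signalling, were plated at 4000 cells/well with tetracycline and held overnight at 30 C. After no-wash calcium dye loading, compound-evoked calcium rise over 180 s flagged agonists.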
D1 PAM = potentiators of human D1 dopamine receptor | hit rate 0.036% among 360,000 | P21728 | potentiation, % at 10 µM | HEK293 TREx D1 cells, calcium flux, dopamine EC20 potentiation; in the data active = potentiation above about 30%
TRHR PAM = allosterically enhances the human TRH receptor. P34981. TRHR cells, fluo-8 calcium fluorescence, EC20 TRH enhancement. enhancement, % at 2 µM. hit rate 0.66% among 360,000; in the data active = enhancement above about 30%
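TRHR-expressing cells loaded with fluo-8 calcium dye were read kinetically (ex 480/em 530) during compound addition, then stimulated with an EC20 of TRH (10 nM final). Enhancement of the Gq-mediated intracellular calcium response was scored.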
A number is an active result; i = inactive; ? = inconclusive; nt = no result given; ! = not active in a repeat. Cut-off read from the data, not from the text of the source, unless noted: active = activation above about 30%; inactive = the rest.

SMILES | TRHR agonist | D1 antagonist | Glioma ERSR ind | D1 ag | D1 PAM | TRHR PAM
Cc1ccc(-n2nc(C)c3c(C(F)(F)F)cc(-c4cccnc4)nc32)cc1C | i | -50 | i | i | i | i
O=C(NCCc1ccc(Cl)cc1)Nc1ccc(F)cc1 | i | i | i | i | i | i
C=CCSC1=Nc2cc(OC)c(OC)cc2C2=NC(=O)CN12 | i | i | i | i | i | i
O=S(=O)(NN1CCOCC1)c1ccc(Br)cc1 | i | i | i | i | i | i
Cc1ccc2nc(Nc3nc(=O)c4ccccc4n3C)nc(C)c2c1 | i | i | nt | 157.9 | i | i
O=[N+]([O-])c1ccc(Cl)cc1Sc1cccc2cccnc12 | i | i | i | i | i | i
Cc1csc2ncc(C(=O)NCc3ccccc3Cl)c(=O)n12 | i | -34 | i | i | i | i
COc1cc(Cl)c(C)cc1NS(=O)(=O)c1c(C)nc2sccn2c1=O | i | -44 | i | i | i | i
CCOC(=O)C1=C(O)/C(=C\c2ccc(OC)c(OC)c2)N=C1C | i | i | i | i | i | i
COc1cccc(NC(=O)COc2ccccc2)c1 | i | i | i | i | i | i
CC(=O)N1CCc2c(sc(NC(=O)CSc3ccccc3)c2-c2nc3ccccc3s2)C1 | i | i | i | i | i | i
COc1ccccc1C(=O)n1nc(-c2ccco2)nc1N | i | -82 | i | i | i | i
COc1cc(CCC(=O)OCC(=O)N2CC(=O)Nc3ccccc32)cc(OC)c1OC | nt | nt | i | nt | nt | nt
NC(=O)C1CCN(C(=O)C2CC(=O)N(c3ccc4c(c3)OCCO4)C2)CC1 (configuration not stated) | i | -34 | i | i | i | i
Nc1nonc1C(=O)OCC(=O)N1CCOCC1 | i | i | i | i | i | i
COc1ccc(C(=O)O/N=C/c2c(C(F)(F)F)nn(C)c2SCc2ccccc2Cl)cc1 | i | i | ? | i | i | i
Cc1c(N=C2SC(CC(=O)Nc3ccccc3)C(=O)N2CCN2CCOCC2)c(=O)n(-c2ccccc2)n1C (configuration not stated) | i | -51 | i | i | i | i
O=C(c1ccccc1)N1CCN(C(=O)c2ccc3c(c2)OCCO3)CC1 | i | -39 | i | i | i | i
COc1ccc(C(=O)Nc2ccc(Nc3ccccc3)cc2)cc1OC | i | -36.6 | i | i | i | i
Cn1cnnc1SCC(=O)Nc1ccc2c(c1)CCC2 | i | i | i | i | i | i
CNC(=S)/N=C/NOCc1ccc(Cl)cc1Cl | i | -39.3 | i | i | i | i
CCCC1=Nc2cc(C(=O)NCCc3ccc(OC)cc3OC)ccc2Sc2ccccc21 | i | i | i | i | i | i
COc1ccc(NC(=O)COc2ccccc2)cc1NC(=O)c1ccco1 | i | -37 | i | i | i | i
CN(C(=O)CSc1nnc(-c2ccco2)n1Cc1ccccc1)C1CCS(=O)(=O)C1 (configuration not stated) | i | -37 | i | i | i | i
O=C(Cn1cc(S(=O)(=O)c2ccc(F)cc2)c(=O)c2cc3c(cc21)OCO3)Nc1ccccc1 | i | -34 | i | i | i | i
SMILES | TRHR agonist | D1 antagonist | Glioma ERSR ind | D1 ag | D1 PAM | TRHR PAM
CCOc1cc(C(=O)Nc2ccc(F)cc2)cc(Br)c1OC | i | -53 | i | i | i | i
COC(=O)c1ccc(OS(=O)(=O)c2ccc(NC(C)=O)cc2)cc1 | i | -34.7 | i | i | i | i
Cc1ccc(-c2cc(-c3ccccc3)c(C#N)c(SCC(O)CS(=O)(=O)Cc3ccccc3)n2)cc1 (configuration not stated) | i | -38.7 | i | i | i | i
COc1ccc(NS(=O)(=O)c2ccc(N3CCCC3)c(NC(=S)Nc3cccc(C)c3C)c2)cc1 | i | i | i | i | i | i
CCOc1ccc(C(=O)NCCC(=O)N2CCC3(CC2)NCCc2[nH]cnc23)cc1OCC | i | -63 | i | i | i | i
Cc1ccc(NC(=O)Cn2c(=O)n(CCC(=O)NCc3ccc4c(c3)OCO4)c(=O)c3sccc32)c(C)c1 | i | -34 | i | i | i | i
CC(=O)c1ccc(-c2csc(N3CCC(C(N)=O)CC3)n2)cc1 | i | i | nt | i | i | i
CN(CC(=O)Nc1ccc(F)cc1)C(=O)c1cccc(S(=O)(=O)N2CCN(c3ccc(F)cc3)CC2)c1 | i | -39 | i | i | i | i
O=C(CNC(=O)c1ccc(Cl)cc1)OCc1cc(=O)n2nc(C3CCCCC3)sc2n1 | i | i | i | i | i | i
Cc1ccc(C)c(OCCCNCc2ccccc2)c1 | i | i | i | i | i | i
OCCC1CN(Cc2cnc(N3CCCC3)s2)CCN1Cc1ccccc1 (configuration not stated) | i | i | i | i | i | i
S=C(Nc1ccc(Cc2ccncc2)cc1)Nc1cccc(Cl)c1 | i | -31.9 | i | i | i | i
Cc1cc(C)c(C#N)c(SCc2nnc(-c3ccccc3[N+](=O)[O-])o2)n1 | i | i | i | 38 | i | i
Cc1ccc(C2C(C(=O)c3cccs3)=C(O)C(=O)N2c2cccc(C)n2)cc1 (configuration not stated) | i | i | i | i | i | i
CC(=O)Nc1ccc(S(=O)(=O)Oc2ccc3c(c2)C(C)=CC(C)(C)N3)cc1 | i | -41.6 | nt | i | i | i
COC(=O)c1ccc(NC(=O)c2ccc3nc(C)sc3c2)cc1 | i | i | i | i | i | i
CC1(C)CCN2CCC(C)(C)c3c(O)ccc1c32 | 34 | i | i | 207 | i | i
CC(=O)c1ccc2c(c1)N(CCCN1CCN(CCO)CC1)c1ccccc1S2 | nt | nt | i | nt | nt | nt
CCCC(=O)Nc1nc2ccc(NC(=O)c3ccc(Br)o3)cc2s1 | i | i | i | i | i | i
CNc1nc(Nc2ccccc2)nc(OCC(F)(F)F)n1 | i | i | i | i | i | i
N#CCCN(C(=O)COC(=O)CCC(=O)c1cccs1)c1ccccc1 | nt | nt | i | nt | nt | nt
Cc1nc2scc(C)n2c(=O)c1S(=O)(=O)N1CCN(c2ccc(F)cc2)CC1 | i | i | i | i | i | i
Cc1ccc(CN2C(=O)N/C(=C/c3ccc(-c4ccc(C(=O)O)cc4)o3)C2=O)cc1 | i | i | i | i | i | i
CCOC(=O)C(CC)n1nc(C)c2c(C)n(-c3ccc(C)cc3)nc2c1=O (configuration not stated) | i | -48 | nt | i | i | i
O=C(COC(=O)c1ccccc1Cl)Nc1cccc(S(=O)(=O)N2CCCCC2)c1 | nt | nt | i | nt | nt | nt
COc1ccc(Cl)cc1Nc1nc(C)nc2c1nnn2Cc1ccccc1 | i | i | i | i | i | i
O=C(NCc1ccccc1)C1CCC(CNS(=O)(=O)c2ccc(Br)s2)CC1 (configuration not stated) | i | i | i | i | i | i
Cc1cc(NC(=O)CSc2nc3ccsc3c(=O)n2CCCCC(=O)O)no1 | i | i | i | i | i | i
